# Results from the supplement of paper PMC4466140.
# How the values were obtained:
# Assay in all cases: SPOT peptide array binding signal intensity (averaged, normalized) (arbitrary units (background-subtracted, floor 0; scale differs between SH3 domains)); higher = stronger binding of the SH3 domain to the peptide
# AgAbp1 = target: AgAbp1
# How it was run: (§1)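 SH3 domains from four yeast species were expressed as GST fusions in E. coli BL21(DE3) and purified on glutathione Sepharose. Each was incubated at 10 μg/ml overnight at 4°C in TBS-based blocking buffer on cellulose membranes bearing synthetic 15-mer peptides, in which serines replaced cysteines. Bound protein was detected with anti-GST antibody, an HRP anti-mouse secondary and luminol, then imaged and quantified with Genespotter. The binding signal is the normalized, background-subtracted spot intensity averaged over replicates, in arbitrary units that are not the same from one domain to another.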
# AgBbc1 = target: AgBbc1
# How it was run: as §1
# AgBem1-D1 = target: AgBem1-D1
# How it was run: as §1
# AgBzz1-D1 = target: AgBzz1-D1
# How it was run: as §1
# AgBzz1-D2 = target: AgBzz1-D2
# How it was run: as §1
# AgCyk3 = target: AgCyk3
# How it was run: as §1
# AgFus1 = target: AgFus1
# How it was run: as §1
# AgHof1 = target: AgHof1
# How it was run: as §1
# AgHse1 = target: AgHse1
# How it was run: as §1
# AgLsb1 = target: AgLsb1
# How it was run: as §1
# AgLsb4 = target: AgLsb4
# How it was run: as §1
# AgMyo5 = target: AgMyo5
# How it was run: as §1
# AgNbp2 = target: AgNbp2
# How it was run: as §1
# AgRvs167 = target: AgRvs167
# How it was run: as §1
# AgSho1 = target: AgSho1
# How it was run: as §1
# AgSla1-D1-D2 = target: AgSla1-D1-D2
# How it was run: as §1
# AgSla1-D3 = target: AgSla1-D3
# How it was run: as §1
# CaAbp1-D1 = target: CaAbp1-D1
# How it was run: as §1
# CaAbp1-D2 = target: CaAbp1-D2
# How it was run: as §1
# CaBbc1 = target: CaBbc1
# How it was run: as §1
# CaBem1-D1 = target: CaBem1-D1
# How it was run: as §1
# CaBzz1-D1 = target: CaBzz1-D1
# How it was run: as §1
# CaBzz1-D2 = target: CaBzz1-D2
# How it was run: as §1
# CaCyk3 = target: CaCyk3
# How it was run: as §1
# CaFus1 = target: CaFus1
# How it was run: as §1
# CaHof1 = target: CaHof1
# How it was run: as §1
# CaHse1 = target: CaHse1
# How it was run: as §1
# CaLsb1 = target: CaLsb1
# How it was run: as §1
# CaLsb4 = target: CaLsb4
# How it was run: as §1
# CaMyo5 = target: CaMyo5
# How it was run: as §1
# CaNbp2 = target: CaNbp2
# How it was run: as §1
# CaRvs167 = target: CaRvs167
# How it was run: as §1
# CaRvs167-3 = target: CaRvs167-3
# How it was run: as §1
# CaSho1 = target: CaSho1
# How it was run: as §1
# CaSla1-D1-D2 = target: CaSla1-D1-D2
# How it was run: as §1
# CaSla1-D3 = target: CaSla1-D3
# How it was run: as §1
# ScAbp1 = target: ScAbp1
# How it was run: as §1
# ScBbc1 = target: ScBbc1
# How it was run: as §1
# ScBem1-D1 = target: ScBem1-D1
# How it was run: as §1
# ScBzz1-D1 = target: ScBzz1-D1
# How it was run: as §1
# ScBzz1-D2 = target: ScBzz1-D2
# How it was run: as §1
# ScCyk3 = target: ScCyk3
# How it was run: as §1
# ScFus1 = target: ScFus1
# How it was run: as §1
# ScHof1 = target: ScHof1
# How it was run: as §1
# ScHse1 = target: ScHse1
# How it was run: as §1
# ScLsb1 = target: ScLsb1
# How it was run: as §1
# ScLsb2 = target: ScLsb2
# How it was run: as §1
# ScLsb3 = target: ScLsb3
# How it was run: as §1
# ScLsb4 = target: ScLsb4
# How it was run: as §1
# ScMyo3 = target: ScMyo3
# How it was run: as §1
# ScMyo5 = target: ScMyo5
# How it was run: as §1
# ScNbp2 = target: ScNbp2
# How it was run: as §1
# ScPex13 = target: ScPex13
# How it was run: as §1
# ScRvs167 = target: ScRvs167
# How it was run: as §1
# ScSho1 = target: ScSho1
# How it was run: as §1
# ScSla1-D1-D2 = target: ScSla1-D1-D2
# How it was run: as §1
# ScSla1-D3 = target: ScSla1-D3
# How it was run: as §1
# SpAbp1-D1 = target: SpAbp1-D1
# How it was run: as §1
# SpBbc1 = target: SpBbc1
# How it was run: as §1
# SpBzz1-D1 = target: SpBzz1-D1
# How it was run: as §1
# SpBzz1-D2 = target: SpBzz1-D2
# How it was run: as §1
# SpCyk3 = target: SpCyk3
# How it was run: as §1
# SpHof1 = target: SpHof1
# How it was run: as §1
# SpHof1-2 = target: SpHof1-2
# How it was run: as §1
# SpHof1-3 = target: SpHof1-3
# How it was run: as §1
# SpHse1 = target: SpHse1
# How it was run: as §1
# SpLsb1 = target: SpLsb1
# How it was run: as §1
# SpLsb4 = target: SpLsb4
# How it was run: as §1
# SpMyo1 = target: SpMyo1
# How it was run: as §1
# SpNbp2 = target: SpNbp2
# How it was run: as §1
# SpPex13 = target: SpPex13
# How it was run: as §1
# SpRvs167 = target: SpRvs167
# How it was run: as §1
# SpSla1-D1-D2 = target: SpSla1-D1-D2
# How it was run: as §1
# SpSla1-D3 = target: SpSla1-D3
# How it was run: as §1
binder,measurement,setting,value
RLSFFFPLDPAYIRN,SPOT peptide array binding signal intensity,AgAbp1,≤ 0
same,SPOT peptide array binding signal intensity,AgBbc1,2.25
same,SPOT peptide array binding signal intensity,AgBem1-D1,121
same,SPOT peptide array binding signal intensity,AgBzz1-D1,27
same,SPOT peptide array binding signal intensity,AgBzz1-D2,72.5
same,SPOT peptide array binding signal intensity,AgCyk3,7
same,SPOT peptide array binding signal intensity,AgFus1,854
same,SPOT peptide array binding signal intensity,AgHof1,34
same,SPOT peptide array binding signal intensity,AgHse1,1180
same,SPOT peptide array binding signal intensity,AgLsb1,1.5
same,SPOT peptide array binding signal intensity,AgLsb4,152
same,SPOT peptide array binding signal intensity,AgMyo5,1.5
same,SPOT peptide array binding signal intensity,AgNbp2,34
same,SPOT peptide array binding signal intensity,AgRvs167,4
same,SPOT peptide array binding signal intensity,AgSho1,50
same,SPOT peptide array binding signal intensity,AgSla1-D1-D2,37
same,SPOT peptide array binding signal intensity,AgSla1-D3,8.5
same,SPOT peptide array binding signal intensity,CaAbp1-D1,2
same,SPOT peptide array binding signal intensity,CaAbp1-D2,≤ 0
same,SPOT peptide array binding signal intensity,CaBbc1,≤ 0
same,SPOT peptide array binding signal intensity,CaBem1-D1,24
same,SPOT peptide array binding signal intensity,CaBzz1-D1,32.5
same,SPOT peptide array binding signal intensity,CaBzz1-D2,43
same,SPOT peptide array binding signal intensity,CaCyk3,3
same,SPOT peptide array binding signal intensity,CaFus1,2490
same,SPOT peptide array binding signal intensity,CaHof1,0.5
same,SPOT peptide array binding signal intensity,CaHse1,134
same,SPOT peptide array binding signal intensity,CaLsb1,1.5
same,SPOT peptide array binding signal intensity,CaLsb4,45.5
same,SPOT peptide array binding signal intensity,CaMyo5,187
same,SPOT peptide array binding signal intensity,CaNbp2,474
same,SPOT peptide array binding signal intensity,CaRvs167,57.8
same,SPOT peptide array binding signal intensity,CaRvs167-3,238
same,SPOT peptide array binding signal intensity,CaSho1,1050
same,SPOT peptide array binding signal intensity,CaSla1-D1-D2,≤ 0
same,SPOT peptide array binding signal intensity,CaSla1-D3,35.8
same,SPOT peptide array binding signal intensity,ScAbp1,2
same,SPOT peptide array binding signal intensity,ScBbc1,≤ 0
same,SPOT peptide array binding signal intensity,ScBem1-D1,17
same,SPOT peptide array binding signal intensity,ScBzz1-D1,42
same,SPOT peptide array binding signal intensity,ScBzz1-D2,79
same,SPOT peptide array binding signal intensity,ScCyk3,282
same,SPOT peptide array binding signal intensity,ScFus1,627
same,SPOT peptide array binding signal intensity,ScHof1,2
same,SPOT peptide array binding signal intensity,ScHse1,1380
same,SPOT peptide array binding signal intensity,ScLsb1,0.5
same,SPOT peptide array binding signal intensity,ScLsb2,≤ 0
same,SPOT peptide array binding signal intensity,ScLsb3,48
same,SPOT peptide array binding signal intensity,ScLsb4,9
same,SPOT peptide array binding signal intensity,ScMyo3,9.5
same,SPOT peptide array binding signal intensity,ScMyo5,5
same,SPOT peptide array binding signal intensity,ScNbp2,84.5
same,SPOT peptide array binding signal intensity,ScPex13,6.25
same,SPOT peptide array binding signal intensity,ScRvs167,7.67
same,SPOT peptide array binding signal intensity,ScSho1,738
same,SPOT peptide array binding signal intensity,ScSla1-D1-D2,13
same,SPOT peptide array binding signal intensity,ScSla1-D3,37.5
same,SPOT peptide array binding signal intensity,SpAbp1-D1,1
same,SPOT peptide array binding signal intensity,SpBbc1,0.5
same,SPOT peptide array binding signal intensity,SpBzz1-D1,121
same,SPOT peptide array binding signal intensity,SpBzz1-D2,2
same,SPOT peptide array binding signal intensity,SpCyk3,24
same,SPOT peptide array binding signal intensity,SpHof1,130
same,SPOT peptide array binding signal intensity,SpHof1-2,45
same,SPOT peptide array binding signal intensity,SpHof1-3,389
same,SPOT peptide array binding signal intensity,SpHse1,1620
same,SPOT peptide array binding signal intensity,SpLsb1,≤ 0
same,SPOT peptide array binding signal intensity,SpLsb4,15
same,SPOT peptide array binding signal intensity,SpMyo1,17.8
same,SPOT peptide array binding signal intensity,SpNbp2,69.5
same,SPOT peptide array binding signal intensity,SpPex13,23.5
same,SPOT peptide array binding signal intensity,SpRvs167,11.2
same,SPOT peptide array binding signal intensity,SpSla1-D1-D2,6
same,SPOT peptide array binding signal intensity,SpSla1-D3,32
